About 2,600 (16%) of roughly 16,000 compounds were called active. Another 20% or so got no clear call; they are omitted. Calls come from the whole dose curve; as a rule, active = well fitted curve in the direction sought with a large enough effect; inconclusive = small, poorly fitted or top-dose-only effect, or effect the other way; inactive = no such curve, though single readings can be large or run the other way. A selection follows.
These compounds were tested against Cytochrome P450 2D6 (Homo sapiens) (UniProt P10635) (assay: Cytochrome panel assay with activity outcomes). Settings: recombinant CYP, pro-luciferin dealkylation, luminescence, p450-cyp2d6; series mostly up to 57.1 µM.
Cytochrome P450 2D6 (Homo sapiens), sequence (P10635 whole entry, looked up): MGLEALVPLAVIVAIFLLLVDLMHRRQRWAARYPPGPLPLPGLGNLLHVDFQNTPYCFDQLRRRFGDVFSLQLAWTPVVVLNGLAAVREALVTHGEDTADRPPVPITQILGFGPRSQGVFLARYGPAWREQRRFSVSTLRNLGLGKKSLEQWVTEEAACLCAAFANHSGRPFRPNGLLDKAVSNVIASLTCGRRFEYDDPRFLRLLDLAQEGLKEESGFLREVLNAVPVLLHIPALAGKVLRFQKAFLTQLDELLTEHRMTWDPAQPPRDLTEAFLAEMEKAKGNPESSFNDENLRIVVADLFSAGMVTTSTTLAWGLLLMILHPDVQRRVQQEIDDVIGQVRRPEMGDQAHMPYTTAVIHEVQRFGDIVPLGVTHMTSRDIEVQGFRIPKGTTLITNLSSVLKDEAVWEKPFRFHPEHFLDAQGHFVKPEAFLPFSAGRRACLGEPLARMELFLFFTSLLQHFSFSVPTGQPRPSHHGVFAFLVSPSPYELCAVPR
% is set by controls: 0 for no effect and ±100 for the full control effect.

AC50, active:
CC1(C)CC(=O)C(CCC(=O)c2ccccc2)C(C)(C)N1 (configuration not stated) 0.891 µM
CCOC(=O)N1CCN(c2c(-c3ccccc3)c3cc(Cl)ccc3[nH]c2=O)CC1 0.355 µM
CCc1ccc(CSc2nccn2-c2ccccc2)cc1 17.8 µM
CN(C)c1ccc(-c2cc(N(C)Cc3ccco3)ncn2)cc1 7.94 µM
CCCC[C@H]1C[C@@H]1[C@@H]1N(P(=O)(c2ccccc2)c2ccccc2)C[C@@](O)(c2ccccc2)CC12CC2 15.8 µM
CCOC(=O)c1nnn(-c2nc(OC)nc(N3CCCCC3)n2)c1-c1ccccc1 17.8 µM
Cc1cc(Br)cc(C)c1OCCCCN(C)C 2 µM
Cc1cccc(NC(=O)CSc2nnc(-c3ccco3)c(-c3ccco3)n2)c1C 12.6 µM
CCC(Sc1nc2cc3c(cc2c(=O)n1Cc1ccco1)OCO3)C(=O)Nc1cccc(OC)c1 (configuration not stated) 3.16 µM

AC50, inactive:
O=C1Oc2ccccc2C2(O)C3CCCCCC3C12 (configuration not stated)
C=CCNc1nc(Cl)nc(Nc2ccc(OC)cc2)n1
O=C(N/N=C\c1ccc(-c2ccccc2[N+](=O)[O-])o1)C1COc2cc3ccccc3cc2O1 (configuration not stated)
CC(=O)Nc1ccc(NC(=O)Cn2c(-c3ccc(F)cc3)cnc2SCC(=O)Nc2c(C)cccc2C)cc1
CC(C)n1cc(/C=C2/SC(=O)N(CC(=O)Nc3ccc4c(c3)OCO4)C2=O)c2ccccc21
Cn1cccc1C(=O)N1CCC2(CCCN(c3ccccc3)C2)CC1
Cc1ccccc1-c1ccc2ncnc(N3CCN(C)CC3)c2c1
COc1cc(-n2ccnc2SC)c(Cl)cc1Cl
COc1cccc(C2=NOC(C(=O)NCCN3CCOCC3)C2)c1 (configuration not stated)
O=C(COc1ccccc1Cl)NC(=S)Nc1cccc(NC(=O)c2ccccc2Cl)c1
CON1C(=O)C(=O)N(OC)C2CCCCC21 (configuration not stated)
CS(=O)(=O)Nc1cccc(-c2cncnc2-n2ccnc2)c1
Cc1ccc(NCCC(=O)c2ccc(Cl)cc2)cc1C
CCOc1cc(/C=N/O)cc(Cl)c1OC
CCOC(=O)c1cc(-c2ccccc2)sc1NC(=O)C(C)(C)C
Cc1sc(N)c(C(=O)c2cccc(C(F)(F)F)c2)c1C
Nc1nc2c(ncn2COCCO)c(=O)[nH]1
O=C(Nc1cccc(-c2cn3cccnc3n2)c1)c1ccco1
O=C(c1ccccc1)c1ccc2nc(-c3ccc(NC(=O)c4ccccc4F)cc3)[nH]c2c1
Cc1cc(C(=O)NNC(=S)NC(C)c2ccccc2)c2ccccc2n1 (configuration not stated)
Cc1ccc(-c2cc(-c3nnc(SCC(=O)NC(C)C(C)C)n3N)c3ccccc3n2)cc1 (configuration not stated)
O=C(Cc1ccc(Cl)cc1)Nc1cccc(-c2nnc(-c3ccco3)o2)c1
O=C(NC(=S)Nc1nc(-c2ccc(Br)cc2)cs1)c1cccnc1
COC(=O)Nc1nc2ccc(C(=O)c3cccs3)cc2[nH]1
COCC(=O)N1CCC2(CC1)CN(Cc1cc(C(F)(F)F)cc(C(F)(F)F)c1)C2
CN(Cc1ccco1)c1cc(-c2ccoc2)ncn1
CCNc1nc(Oc2c(Cl)cccc2Cl)cc(C(F)(F)F)n1
CN(C)CCNC(=O)C(C(=O)c1ccc(F)cc1)n1ccccc1=O (configuration not stated)
COCC(=O)N1CCC2(CCCN(c3ccncc3)C2)CC1
COc1ccc(NC(=O)N2CCC3(CC2)CCN(C(=O)c2cccn2C)CC3)cc1
CC(=O)C1=C(O)C=C(c2ccco2)CC1c1ccco1 (configuration not stated)
C[C@@]12CC[C@@H]3c4ccc(O)cc4CC[C@H]3[C@H]1C[C@@H](O)[C@H]2O
N#Cc1ccc(C2=NC(C(F)(F)F)(C(F)(F)F)c3c(n(Cc4ccco4)c(=O)[nH]c3=O)N2)cc1
COC(=O)c1cccc(NC(=O)/C=C/c2cccc([N+](=O)[O-])c2)c1
COC(=O)CSc1ncc(OC)c(OC)n1

activity, negative = inhibition, inactive:
CC[C@@H]1CN2CCc3cc(OC)c(OC)cc3[C@H]2C[C@@H]1C[C@H]1NCCc2cc(OC)c(OC)cc21 1.63% [at 25.6 µM]
O=c1[nH]cc(CS(=O)(=O)Cc2c[nH]c(=O)[nH]c2=O)c(=O)[nH]1 -1.45% [at 11.4 µM]
CC(C)=CCC/C(C)=C/CO/N=C1/[C@H]2O[C@@H]2[C@@H](O)[C@H]2[C@H]1CCn1c(=O)n(Cc3cc4c(cc3Cl)OCO4)c(=O)n12 -10.5% [at 11.4 µM]
NS(=O)(=O)c1nc(S(=O)(=O)O)c2[nH]cnc2n1 10.8% [at 11.4 µM]
N=C(N)C(N=Nc1ccccc1)C(=N)N (configuration not stated) -0.561% [at 11.4 µM]
Nc1nc(N)nc(CC(=O)O)n1 -1.79% [at 11.4 µM]
Nc1ncnc2c1ncn2C[C@@H](O)C(=O)O 10.9% [at 11.4 µM]
O=C(Nc1cccc(Cl)c1)Nn1cnnc1 8.42% [at 11.4 µM]

Source: PubChem BioAssay AID1851 (National Center for Advancing Translational Sciences (NCATS), 2009)
